A number with no mark means an inactive call. Records with an inconclusive call do not appear. A call without a number means that no potency is given here. Active and inactive are the calls of the source. Unless noted, calls come from the whole dose curve.
Assays:
[1] = Nuclear factor erythroid 2-related factor 2/antioxidant responsive element (Nrf2/ARE) small molecule agonists: qHTS cell viability counter screen in human keratinocytes (AID 1919968; active = well fitted curve in the direction sought with a large enough effect in the repeat runs; an effect the other way counts as inactive or inconclusive; note: nearly all actives have a fitted effect of over 55% in size)
Procedure, shortened: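 In human HaCaT keratinocytes stably expressing an ARE-driven luciferase, compound exposure lasted 23 h at 37 C under 5% CO2. Viable cells are quantified with a protease-based fluorogenic reagent (CellTiter-Fluor) read 1 h after addition.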

[2] = Nuclear factor erythroid 2-related factor 2/antioxidant responsive element (Nrf2/ARE) small molecule agonists: luciferase reporter gene qHTS assay in human keratinocytes (AID 1919969); note: nearly all actives have a fitted effect of over 35% in size; note: potency is the fitted concentration of half-maximal effect
[3] = target: Gonadotropin-releasing hormone receptor (Homo sapiens) (UniProt P30968); test: Human gonadotropin-releasing hormone receptor (GnRHR) small molecule agonists, calcium flux assay in GnRHR-HEK293 cells (AID 1920063); note: nearly all actives have a fitted effect of over 35% in size
Sequence of Gonadotropin-releasing hormone receptor (Homo sapiens) (P30968 whole entry, looked up): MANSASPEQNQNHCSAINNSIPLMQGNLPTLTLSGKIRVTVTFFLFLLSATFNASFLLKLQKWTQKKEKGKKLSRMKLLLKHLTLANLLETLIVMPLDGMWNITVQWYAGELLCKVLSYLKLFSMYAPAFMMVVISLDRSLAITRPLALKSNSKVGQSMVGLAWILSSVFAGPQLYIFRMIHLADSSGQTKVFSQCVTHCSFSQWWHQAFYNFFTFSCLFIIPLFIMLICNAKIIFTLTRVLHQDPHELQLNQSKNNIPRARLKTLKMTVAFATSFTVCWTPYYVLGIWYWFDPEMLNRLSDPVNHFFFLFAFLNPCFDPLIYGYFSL
Procedure, shortened: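 Intracellular calcium rise is the read-out: engineered human GnRHR HEK293 cells, dye-loaded, are exposed to DMSO-dissolved compounds and fluorescence at Ex/Em 480/540 is tracked for 3 min.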

[4] = target: KiSS-1 receptor (Homo sapiens) (UniProt Q969F8); test: Human kisspeptin (KISS1R) small molecule agonists, calcium flux assay in KISS1R-HEK293 cells (AID 1920064; active = well fitted curve in the direction sought with a large enough effect in the repeat runs; an effect the other way counts as inactive or inconclusive)
Sequence of KiSS-1 receptor (Homo sapiens) (Q969F8 whole entry, looked up): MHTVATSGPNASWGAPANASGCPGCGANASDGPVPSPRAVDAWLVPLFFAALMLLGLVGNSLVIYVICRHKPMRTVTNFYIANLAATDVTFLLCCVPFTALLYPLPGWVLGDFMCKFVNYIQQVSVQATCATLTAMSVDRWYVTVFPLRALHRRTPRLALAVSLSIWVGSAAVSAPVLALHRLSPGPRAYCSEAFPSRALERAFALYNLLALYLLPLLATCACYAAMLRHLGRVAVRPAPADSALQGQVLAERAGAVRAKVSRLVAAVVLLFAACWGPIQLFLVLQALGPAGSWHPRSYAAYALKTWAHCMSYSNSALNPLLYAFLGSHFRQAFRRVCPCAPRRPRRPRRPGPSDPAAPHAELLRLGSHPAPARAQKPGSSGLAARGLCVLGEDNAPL
Procedure, shortened: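 Concentration-response testing used 15 concentrations in triplicate on human KISS1R-expressing HEK293 cells. Calcium-dependent fluorescence (Ex/Em 480/540) was followed kinetically for 3 min after compound transfer.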

[5] = G protein-coupled receptor (GPCR) small molecule agonists, calcium flux assay: HEK293 wild type cell line counter screen (AID 1920065)
Procedure, shortened: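 Fluorescence intensity signals activation. After overnight (18 h) culture and a 1 h calcium dye load at 37 C, compounds are added by pin tool and the plate read at 480/540 nm for 3 min in 1 s steps.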

[6] = p53 small molecule agonists, cell-based qHTS assay with human liver microsomes (AID 1963577);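 note: p53 response element beta-lactamase reporter cells with liver microsomes plus NADPH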
Procedure, shortened: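 In this qHTS, p53 response-element beta-lactamase cells receive test compound together with a microsome/NADPH activating system (0.5 mg/mL final each) and are incubated 16 h at 37 C before LiveBLAzer fluorescence detection.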

[7] = p53 small molecule agonists, cell-based qHTS assay with rat liver microsomes (AID 1963578)
Procedure, shortened: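 Agonist mode in p53RE-bla reporter cells, with compounds co-incubated 16 h at 37 C alongside 0.5 mg/mL rat liver microsomes and 0.5 mg/mL NADPH (final), followed by a 2 h LiveBLAzer detection step.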

[8] = p53 small molecule agonists, cell-based qHTS assay with human liver microsomes: qHTS cell viability counter screen (AID 1963579); note: nearly all actives have a fitted effect of over 45% in size
Procedure, shortened: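 Metabolically activated exposure: compounds, human liver microsomes and NADPH (0.5 mg/mL final apiece) were added to p53RE-bla cells seeded 5 h earlier, left 16 h at 37 C, and then assessed for viability by CellTiter-Glo luminescence.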

[9] = p53 small molecule agonists, cell-based qHTS assay with rat liver microsomes: qHTS cell viability counter screen (AID 1963580); note: nearly all actives have a fitted effect of over 45% in size
Procedure, shortened: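 Counter screen for cytotoxicity under metabolic activation: rat liver microsomes and NADPH, 0.5 mg/mL final each, added with compounds to p53RE-bla HCT-116 cells; 16 h at 37 C, then ATP luminescence read.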

[10] = p53 small molecule agonists, cell-based qHTS assay: qHTS cell viability counter screen (AID 1963581); note: nearly all actives have a fitted effect of over 45% in size
Procedure, shortened: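 Luminescence from CellTiter-Glo, reflecting ATP content, serves as the cytotoxicity measure; it is taken after the 2 h reporter substrate step in HCT-116 p53RE-bla cells dosed for 16 h at 37 C.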

[11] = p53 small molecule agonists, cell-based qHTS assay (AID 1963582; active = well fitted activation curve with a large enough effect in the signal ratio in the repeat runs, not every such curve was filed as active; the % refers to the signal ratio)
Procedure, shortened: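 After plating, p53RE-bla cells sat 5 h in the incubator; compounds or DMSO vehicle were pinned in; a 16 h incubation at 37 C followed; FRET substrate was added and, 2 h later at RT, fluorescence was measured.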

[12] = cAMP Responsive Elements (CRE) small molecule agonists, cell-based qHTS assay (AID 1963590)
Procedure, shortened: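 Compound exposure lasted 3 h at 37 C/5% CO2 in CRE-bla HEK 293T cells grown in assay medium with 10% dialyzed FBS and 25 mM HEPES. Reporter signal came from LiveBLAzer B/G FRET substrate, 2 h, room temperature.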

[13] = cAMP Responsive Elements (CRE) small molecule antagonists, cell-based qHTS assay (AID 1963591; active = well fitted inhibition curve with a large enough effect in the signal ratio in the repeat runs, not every such curve was filed as active; the % refers to the signal ratio)
Procedure, shortened: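 Stimulation used NKH477 at a final 0.25 uM for 3 h in compound-treated CRE-bla HEK293T cells, seeded 18 h beforehand. Reporter activity was measured with LiveBLAzer B/G FRET substrate after 2 h at room temperature.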

[14] = target: Beta-2 adrenergic receptor (Homo sapiens) (UniProt P07550); test: Adrenergic beta2 receptor (ADRB2) small molecule antagonists, cell-based qHTS assay (AID 1963592); note: series mostly up to about 92 µM; nearly all actives have a fitted effect of over 50% in size
Sequence of Beta-2 adrenergic receptor (Homo sapiens) (P07550 whole entry, looked up): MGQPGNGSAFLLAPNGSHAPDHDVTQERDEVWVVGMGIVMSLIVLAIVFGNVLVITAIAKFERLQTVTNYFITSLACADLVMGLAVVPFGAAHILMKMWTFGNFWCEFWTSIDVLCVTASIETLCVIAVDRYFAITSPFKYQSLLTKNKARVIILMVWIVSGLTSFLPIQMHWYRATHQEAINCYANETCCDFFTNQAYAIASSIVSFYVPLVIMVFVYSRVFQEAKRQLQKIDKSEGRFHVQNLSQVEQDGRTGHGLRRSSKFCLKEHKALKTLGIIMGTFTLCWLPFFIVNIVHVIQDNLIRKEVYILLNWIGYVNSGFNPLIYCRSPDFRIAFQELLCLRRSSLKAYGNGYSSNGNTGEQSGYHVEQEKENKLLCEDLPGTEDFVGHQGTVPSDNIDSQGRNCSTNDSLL
Procedure, shortened: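 Assay format: CHO-ADRB2 cells, 18-20hr seeding at 37C/5% CO2, then compound plus 1nM isoproterenol agonist mix for 0.5hr RT. Homogeneous time-resolved fluorescence cAMP detection after 1hr, expressed as 665/615 nm ratio.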

[15] = target: D(2) dopamine receptor (Homo sapiens) (UniProt P14416); test: Dopamine D2 receptor (DRD2) small molecule agonists, cell-based qHTS assay (AID 1963594); note: nearly all actives have a fitted effect of over 35% in size
Sequence of D(2) dopamine receptor (Homo sapiens) (P14416 whole entry, looked up): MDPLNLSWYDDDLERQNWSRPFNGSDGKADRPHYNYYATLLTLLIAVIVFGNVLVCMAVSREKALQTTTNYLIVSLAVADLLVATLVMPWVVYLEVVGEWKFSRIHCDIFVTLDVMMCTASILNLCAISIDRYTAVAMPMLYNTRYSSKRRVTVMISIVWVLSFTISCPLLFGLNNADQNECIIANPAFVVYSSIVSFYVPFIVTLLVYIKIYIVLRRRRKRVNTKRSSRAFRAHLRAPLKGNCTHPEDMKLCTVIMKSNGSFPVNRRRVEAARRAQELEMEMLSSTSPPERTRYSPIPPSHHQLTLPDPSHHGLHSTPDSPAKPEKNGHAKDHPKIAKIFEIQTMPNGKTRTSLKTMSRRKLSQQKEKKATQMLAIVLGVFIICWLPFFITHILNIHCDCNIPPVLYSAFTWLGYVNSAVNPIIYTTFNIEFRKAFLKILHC
Procedure, shortened: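 HEK293 cells stably expressing DRD2 were cultured 24 h at 37 C, then given Ro20-1724 (0.1 mM final) and compounds for 10 min at room temperature. NKH477 (200nM) was then added for 30 min. cAMP was read by HTRF.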

[16] = target: D(2) dopamine receptor (Homo sapiens) (UniProt P14416); test: Dopamine D2 receptor (DRD2) small molecule antagonists, cell-based qHTS assay (AID 1963595; active = well fitted inhibition curve with a large enough effect in the signal ratio in the repeat runs, with a control signal flat; the % refers to the signal ratio)
Procedure, shortened: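 Antagonism was scored as restored cAMP in HEK293-DRD2 cells. These cells were stimulated with 200 nM NKH477 and 12 nM quinpirole for 30 min at room temperature, in the presence of 0.1 mM Ro20-1724.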

[17] = target: 5-hydroxytryptamine receptor 2A (Homo sapiens) (UniProt P28223); test: 5-hydroxytryptamine receptor 2A (HTR2A) small molecule antagonists, cell-based qHTS assay (AID 1963586); note: nearly all actives have a fitted effect of over 45% in size
Sequence of 5-hydroxytryptamine receptor 2A (Homo sapiens) (P28223 whole entry, looked up): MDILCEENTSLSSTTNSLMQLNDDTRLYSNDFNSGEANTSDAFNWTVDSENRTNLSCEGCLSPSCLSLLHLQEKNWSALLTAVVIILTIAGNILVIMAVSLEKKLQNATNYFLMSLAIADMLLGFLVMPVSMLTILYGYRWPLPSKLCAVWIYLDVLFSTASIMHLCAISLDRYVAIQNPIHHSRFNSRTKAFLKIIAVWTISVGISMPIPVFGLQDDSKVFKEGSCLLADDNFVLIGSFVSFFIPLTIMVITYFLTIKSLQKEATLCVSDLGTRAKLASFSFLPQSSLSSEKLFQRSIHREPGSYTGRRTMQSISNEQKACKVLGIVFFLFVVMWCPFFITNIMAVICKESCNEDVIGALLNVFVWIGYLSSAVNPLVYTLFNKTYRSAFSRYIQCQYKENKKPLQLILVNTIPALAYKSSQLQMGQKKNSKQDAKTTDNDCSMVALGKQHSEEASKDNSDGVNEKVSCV
Procedure, shortened: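 CHO cells stably expressing human HTR2A were plated for 18 h at 37 C, then loaded with calcium dye for 1 h. Compounds were preincubated 5 min at room temperature before DOI (4 nM solution) was added. Kinetic fluorescence was read for 3 min.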

[18] = target: Muscarinic acetylcholine receptor M1 (Homo sapiens) (UniProt P11229); test: Cholinergic receptor muscarinic 1 (CHRM1) small molecule antagonists, cell-based qHTS assay (AID 1963588); note: nearly all actives have a fitted effect of over 40% in size
Sequence of Muscarinic acetylcholine receptor M1 (Homo sapiens) (P11229 whole entry, looked up): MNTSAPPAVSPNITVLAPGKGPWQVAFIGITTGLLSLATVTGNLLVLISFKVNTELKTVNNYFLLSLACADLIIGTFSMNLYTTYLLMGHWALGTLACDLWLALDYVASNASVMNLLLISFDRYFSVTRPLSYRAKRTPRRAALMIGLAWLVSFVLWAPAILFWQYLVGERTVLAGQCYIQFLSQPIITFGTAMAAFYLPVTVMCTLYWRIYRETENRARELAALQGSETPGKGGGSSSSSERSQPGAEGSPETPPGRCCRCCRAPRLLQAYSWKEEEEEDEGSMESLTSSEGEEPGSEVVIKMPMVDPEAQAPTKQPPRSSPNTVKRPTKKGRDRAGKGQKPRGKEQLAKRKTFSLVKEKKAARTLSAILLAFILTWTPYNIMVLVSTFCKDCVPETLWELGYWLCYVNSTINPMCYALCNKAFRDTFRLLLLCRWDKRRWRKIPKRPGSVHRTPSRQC
Procedure, shortened: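 Compounds were tested at 15 concentrations in three independent runs. Dye-loaded CHRM1-CHO cells were exposed 5 min at room temperature before stimulation by acetylcholine added at 50nM. Intracellular calcium was read kinetically on FDSS for 3 min.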

[19] = target: Muscarinic acetylcholine receptor M1 (Homo sapiens) (UniProt P11229); test: Cholinergic receptor muscarinic 1 (CHRM1) small molecule agonists, cell-based qHTS assay (AID 1963589); note: nearly all actives have a fitted effect of over 35% in size
Procedure, shortened: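 Fluorescent calcium dye reports M1 activation in stably transfected CHO cells. Compounds, 15 concentrations, added after 1 h dye loading at 37 C; kinetic reading at 1 sec intervals.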

[20] = target: 5-hydroxytryptamine receptor 2A (Homo sapiens) (UniProt P28223); test: 5-hydroxytryptamine receptor 2A (HTR2A) small molecule agonists, cell-based qHTS assay (AID 1963587); note: nearly all actives have a fitted effect of over 30% in size
Procedure, shortened: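 HTR2A-CHO cells, plated 18 h at 37 C/5% CO2, dye-loaded 1 h at 37 C; compounds in DMSO added by pin tool (agonist mode). Intracellular calcium flux read as kinetic fluorescence on FDSS over 2 min at 1 s intervals.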

## Nc1ccc(Cc2ccc(N)cc2)cc1
[1]
  Potency: inactive
[2]
  Potency: inactive
[3]
  Potency: inactive
[4]
  Potency: inactive
[5]
  Potency: inactive
[6]
  Potency: inactive
[7]
  Potency: inactive
[8]
  Potency: inactive
[9]
  Potency: inactive
[10]
  Potency: inactive
[11]
  Potency: inactive
[12]
  Potency: inactive
[13]
  Potency: inactive
[14]
  Potency: inactive
[15]
  Potency: inactive
[16]
  Potency: inactive

## CC12CC1(C)C(=O)N(c1cc(Cl)cc(Cl)c1)C2=O (stereo not given)
[1]
  Potency: inactive
[2]
  Potency: inactive
[3]
  Potency: inactive
[4]
  Potency: inactive
[5]
  Potency: inactive
[6]
  Potency: inactive
[7]
  Potency: inactive
[8]
  Potency: inactive
[9]
  Potency: inactive
[10]
  Potency: inactive
[11]
  Potency: inactive
[17]
  Potency: inactive
[18]
  Potency: inactive
[14]
  Potency: inactive
[15]
  Potency: inactive
[16]
  Potency: inactive

## ClC1=C(Cl)[C@]2(Cl)[C@@H]3[C@@H](Cl)[C@H](Cl)C[C@@H]3[C@@]1(Cl)C2(Cl)Cl
[1]
  Potency: inactive
[2]
  Potency: inactive
[3]
  Potency: inactive
[4]
  Potency: inactive
[5]
  Potency: inactive
[6]
  Potency: inactive
[7]
  Potency: inactive
[8]
  Potency: inactive
[9]
  Potency: inactive
[10]
  Potency: inactive
[11]
  Potency: inactive
[17]
  Potency: inactive
[19]
  Potency: inactive
[12]
  Potency: inactive
[13]
  Potency: inactive
[14]
  Potency: inactive
[15]
  Potency: inactive
[16]
  Potency: inactive

## CN(C)NC(=O)CCC(=O)O
[1]
  Potency: inactive
[2]
  Potency: inactive
[3]
  Potency: inactive
[4]
  Potency: inactive
[5]
  Potency: inactive
[6]
  Potency: inactive
[7]
  Potency: inactive
[8]
  Potency: inactive
[9]
  Potency: inactive
[10]
  Potency: inactive
[11]
  Potency: inactive
[17]
  Potency: inactive
[19]
  Potency: inactive
[12]
  Potency: inactive
[13]
  Potency: inactive
[14]
  Potency: inactive
[15]
  Potency: inactive
[16]
  Potency: inactive

## C[C@]1(O)CC[C@H]2[C@@H]3CCC4=CC(=O)CC[C@]4(C)[C@@]3(F)[C@@H](O)C[C@@]21C
[1]
  Potency: inactive
[2]
  Potency: inactive
[3]
  Potency: inactive
[4]
  Potency: inactive
[5]
  Potency: inactive
[6]
  Potency: inactive
[7]
  Potency: inactive
[8]
  Potency: inactive
[9]
  Potency: inactive
[10]
  Potency: inactive
[11]
  Potency: inactive
[20]
  Potency: inactive
[18]
  Potency: inactive
[19]
  Potency: inactive
[12]
  Potency: inactive
[13]
  Potency: inactive
[14]
  Potency: inactive
[15]
  Potency: inactive

## Nc1ccc(Cl)cc1
[1]
  Potency: inactive
[2]
  Potency: inactive
[3]
  Potency: inactive
[4]
  Potency: inactive
[5]
  Potency: inactive
[6]
  Potency: inactive
[7]
  Potency: inactive
[8]
  Potency: inactive
[9]
  Potency: inactive
[10]
  Potency: inactive
[11]
  Potency: inactive
[17]
  Potency: inactive
[18]
  Potency: inactive
[12]
  Potency: inactive
[13]
  Potency: inactive
[14]
  Potency: inactive
[15]
  Potency: inactive
[16]
  Potency: inactive

## CCCCCCI
[1]
  Potency: inactive
[2]
  Potency: inactive
[3]
  Potency: inactive
[4]
  Potency: inactive
[5]
  Potency: inactive
[6]
  Potency: inactive
[7]
  Potency: inactive
[8]
  Potency: inactive
[9]
  Potency: inactive
[10]
  Potency: inactive
[11]
  Potency: inactive
[17]
  Potency: inactive
[19]
  Potency: inactive
[12]
  Potency: inactive
[13]
  Potency: inactive
[14]
  Potency: inactive
[15]
  Potency: inactive
[16]
  Potency: inactive

## COC(=O)c1ccc(CBr)cc1
[1]
  Potency: inactive
[2]
  Potency: 6.19 µM (active)
[3]
  Potency: inactive
[4]
  Potency: inactive
[5]
  Potency: inactive
[6]
  Potency: inactive
[7]
  Potency: inactive
[8]
  Potency: inactive
[9]
  Potency: inactive
[10]
  Potency: inactive
[11]
  Potency: inactive
[20]
  Potency: inactive
[18]
  Potency: inactive
[19]
  Potency: inactive
[12]
  Potency: inactive
[13]
  Potency: inactive
[14]
  Potency: inactive
[16]
  Potency: inactive

From PubChem BioAssay (Tox21)
